Screening data (PubChem BioAssay)
KB-3-1 tox – KB-3-1 parental cell cytotoxicity; KB-3-1 viability, CellTiter-Glo ATP luminescence, 72 h; Potency, µM (doses to about 46.1 µM), most hits filed as cytotoxic; hit rate 1.4% among 400,000; AID 1347075; also: % is scaled to controls: 0 for no effect and ±100 for the full control effect; nearly all actives have a fitted effect of over 60% in size
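72 h, 37 °C compound treatment of KB-3-1 parental cells; CellTiter-Glo added, 10 min, luminescence read. Data corrected against DMSO-only plates and normalized before curve fitting.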
SW480 rereplic – induces DNA re-replication in SW480 colon adenocarcinoma cells | SW480 DNA re-replication, Hoechst DNA content imaging, 48 h | hit rate 1.8% among 340,000 | Potency, µM (titrated, usually from 46.1 µM), without a hit: at the highest dose re-replication activation, hits mostly activators; also: % of control where 0% means no effect; nearly all actives have a fitted effect of over 55% in size
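Image-based DNA-content assay: after two days of treatment, nuclei were labelled with the DNA dye Hoechst and imaged, and hits were compounds raising the count of nuclei showing high fluorescence intensity.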
HT1080-NT tox – kills 2HG-producing HT-1080-NT fibrosarcoma cells; HT-1080-NT fibrosarcoma viability, CellTiter-Glo ATP luminescence, 48 h; Potency, µM (doses to about 46.1 µM), inactives show at the top dose activity, negative = less viability, actives largely listed as cytotoxic; hit rate 1.6% among 360,000; AID 686970;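 also: NT is the 2HG producing partner of a matched IDH1 knockdown line; 0% = DMSO-treated cells and -100% = media-only wells without cells; nearly all actives have a fitted effect of over 55% in size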
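750 cells/well, RPMI + 5% FBS; 2 h settle, compound pin-transfer, 48 h at 37 degrees C. CellTiter-Glo 10 min RT, luminescence. Normalized to DMSO and media-only wells.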
MCF10A rereplic – DNA re-replication induction in MCF 10a cells; hit rate 2.9% among 350,000; MCF 10A DNA re-replication, Hoechst nuclear intensity, 48 h; AID 624296; Potency, µM (series often up to 46.1 µM), without a hit: at the top dose activity, positive = re-replication, actives largely listed as activators; also: % of control where 0% means no effect; nearly all actives have a fitted effect of over 50% in size
HT1080 IDH1KD tx – kills HT-1080 cells with IDH1 knockdown; HT-1080 IDH1 knockdown viability, ATP luminescence, 48 h; Potency, µM (titrated, usually from 46.1 µM), inactives show at the highest dose activity, negative = toxicity, usual class: cytotoxic; hit rate 2% among 360,000;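 also: 0% = DMSO wells and -100% = cell-free medium wells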
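IDH1KD HT-1080 cells, 750/well, RPMI + 5% FBS; compound pinned after 2 h settling; 48 h, 37 °C; CellTiter-Glo luminescence; % activity normalised to DMSO and no-cell wells; curves fitted, classed by r2 and efficacy.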
KB-V1 cytotox – kills drug-selected multidrug resistant KB-V1 cells; KB-V1 MDR cells viability, CellTiter-Glo, 72 h; Potency, µM (doses to about 46.1 µM), actives largely listed as cytotoxic; hit rate 3.4% among 400,000; also: % is scaled to controls: 0 for no effect and ±100 for the full control effect; nearly all actives have a fitted effect of over 60% in size
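Drug-selected KB-V1 cells, grown in DMEM lacking phenol red with 10% FBS, receive compound titrations; after three days at 37 degrees C, surviving cell ATP is quantified by CellTiter-Glo luminescence and responses normalized and curve-fitted.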
* = called active by the depositor; i = inactive; u = inconclusive; x = no result given; ! = not active in a repeat; [ ] = dose if it differs, or a comment. Only some compounds are listed: those with a hit (about 8% of all), similar ones and a draw of the others. Calls follow the shape of the dose curve; as a rule, active = well fitted curve in the direction sought with a large enough effect; inconclusive = small, poorly fitted or top-dose-only effect, or another doubt; inactive = no such curve, though single readings can be large; an effect the other way counts as inactive or inconclusive. Potency is read from the fitted curve at half-maximal effect.

SMILES	KB-3-1 tox	SW480 rereplic	HT1080-NT tox	MCF10A rereplic	HT1080 IDH1KD tx	KB-V1 cytotox
O=C(Cc1csc(Nc2nc(=S)[nH]c3ccccc23)n1)NCCCN1CCN(c2ccccc2F)CC1	u	18.4µM*	20.6µM*	7.31µM*	20.6µM*	14.6µM*
COc1ccc(CN(C)C(=O)C23CC4CC(CC(C4)C2)C3)c(OC)c1	u	u	-24.1%	13µM*	-20.8%	u
CCCCN(C)C(=O)CC(NS(=O)(=O)c1ccc(NC(C)=O)cc1)C(C)C (configuration not stated)	i	-2.0%	6.4%	-1.0%	8.9%	u
COc1ccc(SC[C@H](C)CN2CC[C@H](O)CCC2=O)cc1	i	x	x	x	x	i
Cc1cc(NC(=O)/C=C/c2ccc(Br)cc2)no1	i	10.3µM*	0.9%	4.4%	-8.1%	u
Clc1ccc(CN(CCCNc2ncnc(NCCCc3cnc[nH]3)n2)c2ccc(Br)cn2)cc1Cl	u	x	x	x	x	i
O=C(c1ccc(Cl)cc1)C1C2C(=O)N(c3ccccc3)C(=O)C2C2CCCN21 (configuration not stated)	i	-12.0%	8.7%	-10.0%	13.5%	i
COc1ccc(N(C)S(=O)(=O)c2cccc(C(=O)N3CCN(c4cccc(C)c4C)CC3)c2)cc1	16.4µM*	27.8%	6.9%	12.1%	1.4%	i
CCOCCCN(C(=O)Cn1nnc(-c2ccc(C)o2)n1)C(C(=O)NCC1CCCO1)c1ccc(F)cc1 (configuration not stated)	i	2.1%	0.6%	5.8%	17.3%	i
Oc1ccc(-c2csc(Nc3ccccn3)n2)cc1O	i	-1.0%	-21.4%	-1.1%	-22.6%	i
CCOC(=O)c1ccccc1NC(=O)CSc1nc2ccccc2c(=O)n1CCCN1CCOCC1	i	u	-12.6%	13µM*	-9.6%	i
COc1ccc(CCC(C)NCC2CCCCC2)cc1 (configuration not stated)	u	u	-23.5%	u	-6.7%	20.6µM*
CC(=O)Nc1ccc(NC(=O)c2ccc(NS(=O)(=O)c3cc(C(C)(C)C)cc(C)c3C)cc2)cc1	i	1.1%	u	18.4µM*	u	i
O=C(Nc1ccon1)c1ccc2c(c1)OCO2	i	-9.1%	1.3%	15.8%	-2.4%	i
CC(C)C[C@H](N)c1cn([C@@H](CCCCN)C(=O)N2CCNCC2)nn1	u	u	1.64µM*	-28.9%	1.16µM*	u
COc1ccc(Cl)cc1NC(=O)CN(C)C(=O)c1cc2c(s1)CCCC2	u	18.4µM*	-8.0%	u	-20.2%	13µM*
COc1ccc(N(CC(=O)N2CCCCC2)S(=O)(=O)c2c(C)nn(C)c2C)cc1	i	-5.3%	-2.4%	-2.6%	-3.5%	i
Cc1ccc(CCNC(=O)C2CCCN(S(C)(=O)=O)C2)cc1 (configuration not stated)	i	-2.5%	8.1%	-5.9%	17.4%	i
Cc1cc(NC(=O)CSc2ccc3c(c2)OCCO3)no1	i	-12.5%	9.8%	-1.5%	1.5%[9.24 µM]	i
COc1cccc(OC)c1OCc1cc(C2C3CCCC=C3C(C#N)=C(N)C2(C#N)C#N)c(C)cc1C (configuration not stated)	u	17.8µM*	u	12.6µM*	u	i
Cc1ccc(NC(=O)c2cccs2)cc1S(=O)(=O)Nc1cccc(Cl)c1	i	0.6%	-15.9%	u	-29.8%	i
Cc1cccc(N2CCN(C(=O)c3cccc(-n4c(C)nc5cccnc54)c3)CC2C)c1 (configuration not stated)	i	x	x	x	x	i
N#Cc1ccc(OCC(O)CN2CCN(CC(O)COc3ccc(C#N)cc3)CC2)cc1 (configuration not stated)	i	-4.6%	8.5%	17.6%	3.9%	u
COc1cccc(C2c3cc4c(cc3OC(C)(N3CCCC3)C2C)OCO4)c1O (configuration not stated)	u	18.4µM*	u	u	u	16.4µM*
CC1=CN2C(=N)/C(=C/c3ccco3)C(=O)N=C2S1	i	-124.0%	-3.2%	9.7%	-4.4%	i
SMILES	KB-3-1 tox	SW480 rereplic	HT1080-NT tox	MCF10A rereplic	HT1080 IDH1KD tx	KB-V1 cytotox
CCCn1nnc(NC(=O)c2ccc(Br)cc2)n1	i	4.8%	0.8%	-7.2%	u	i
O=C(NCCOc1ccccc1)C1CCCCC1	i	-5.1%	7.2%	0.5%	3.2%	i
C[C@]12CCC(=O)C[C@@H]1CC[C@@H]1[C@@H]2CC[C@]2(C)C=CC[C@@H]12	i	-4.8%	22.8%	29.9µM*!	11.5%	i
CCN1CCCC1CNCc1ccc(OCc2ccc(Cl)nc2)c(OC)c1 (configuration not stated)	i	22.5%	3.3%	5.8µM*	-16.0%	i
CN(C)CCNS(=O)(=O)c1ccc(N2CCN(c3ccc(F)cc3)CC2)c([N+](=O)[O-])c1	u	u	u	u	18.4µM*	u
COc1cc(C2c3cc4c(cc3OC(NNC(N)=O)C2C)OCO4)cc(OC)c1OC (configuration not stated)	0.517µM*	1.3µM*	1.3µM*	0.731µM*	u	7.31µM*
CCn1ncc(Br)c1C(=O)NC1CCCCCCC1	i	-6.9%	-3.3%	-31.0%	-0.9%	i
Cc1ccc(-n2nc3ccc(N)cc3n2)cc1	i	16.4µM*	-21.5%	u	-17.8%	i
CNC(=O)c1ccc2c(c1)N=C(C)c1cc(C)ccc1S2	18.4µM*	x	x	x	x	u
O=C(Nc1nc(OCC(F)(F)F)cnc1/C=C\c1ccccc1)c1ccsc1	i	x	1.2%	x	0.0%	i
CCOc1ccc(N(CC(=O)NC2CCCCCC2)S(=O)(=O)c2c(C)noc2C)cc1	i	-1.1%	-0.1%	-3.5%	2.2%	i
CCN(CC)C1Oc2cc3c(cc2C(c2cc(OC)c(OC)c(OC)c2)C1C)OCO3 (configuration not stated)	1.16µM*	u	1.84µM*	1.46µM*	1.46µM*	u
CS(=O)(=O)c1ccccc1-c1nnc(NC(=O)c2ccco2)o1	i	-4.9%	22.1%	-0.9%	27.0%	i
COc1ccc(OC)c(NC(=O)CCCNC(=O)Cn2cnc3sc(C)c(C)c3c2=O)c1	u	-9.9%	-2.2%	-7.6%	8.9%	i
CCOc1ccc(CNC(=O)c2cc3c(s2)-c2ccccc2OC3)cc1	i	x	x	x	x	i
O=C(CSc1nnc(NC(=O)c2ccco2)s1)NC1CCCCC1	i	-2.4%	2.1%	0.3%	-1.9%	23.1µM*
CC(C)(C)OC(=O)N[C@@H](Cc1ccccc1)c1nnc(S(=O)(=O)Cc2cccc(F)c2)o1	18.4µM*	u	u	u	23.1µM*	18.4µM*
